About 83,000 compounds went through this panel and 20% of them were active in at least one assay; those are over-represented in the sample as a whole.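 Negative percent growth values reflect cell death: -40 means 40% of the cells present at the start died, and -100 means all died.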 Unmarked numbers belong to inactive results. Active and inactive are the calls of the source.

This assay relates to UO-31 renal. As to the kind of experiment: NCI-60 one-dose screen, 48 h (100 = growth as untreated, 0 = no growth, -100 = all killed). The conditions noted are these: 10 µM unless noted. The protocol: Growth inhibition of the UO-31 human tumor cell line is measured as a screen for anti-cancer activity. Cells are grown in 96 well plates and exposed to the test compound for 48 hours. Compounds are tested at a single concentration, which is 10^-5 M for most compounds. The reported endpoint is percent growth (GI% or GIPRCNT), where numbers from 0 - 100% represent growth inhibition, and numbers from -100% - 0 represent cell death. For example, a value of 40 represents 60% growth inhibition. A value of 0 means no net growth occurred over the course of the experiment. A value of -40 indicates 40% of cells at the beginning of the experiment died by the end of the experiment. A value of -100 means all cells are dead at the end of the experiment.
NCI-60 Human Tumor Cell Lines Screen was performed using the standard one-dose NCI protocol, which is described in more detail at https://dtp.cancer.gov/discovery_development/nci-60/default.htm.
Compounds with GIPRCNT values below 10 were considered active. Activity score was based on GIPRCNT using the following formula: […]
Score is 0 for GIPRCNT values of 100 or above, 50 for GIPRCNT values of 0, and 100 for GIPRCNT values of -100.
As for `COC(=O)C1(NC(=O)CNC(=O)OCc2ccccc2)CCCC1`, the growth was 93.1%.
Take `CCOC(=O)Nc1cc(-c2ccc(C)c(NS(C)(=O)=O)c2)nn2c(C)nnc12`: the growth is -1.22% (active).
Turning to `CNc1nc(NC2CCCC2)nc(Sc2ccc(OC)cc2)n1`, the growth was 12.8% [100 µM].
On to `Clc1ccc(C2c3ccccc3-c3nccn32)c(Cl)c1` (stereo not given), for which the growth is 80.1%.
As for `CCC(=O)Nc1cc2c(cc1Cl)-c1ccccc1C2`, the growth was 42.5%.
As to `COc1cnc2c(c1)C(=O)c1c-2n(CCCn2ccnc2)c(=O)c2cc(F)ccc12`, the growth was -77.5% (active).
For the compound `COCCCNS(=O)(=O)c1ncnc2nc[nH]c12`, the growth was 96.9%.
In the case of `O=CN1N=C(c2ccc(Cl)cc2)CC1c1cccc(Nc2ccnc3cc(Cl)ccc23)c1` (stereo not given), the growth is 19.5%.
Take `C[C@H]1C(=O)N2c3ccccc3[C@@]3(O)C[C@@H](n4cnc5ccccc5c4=O)C(=O)N1[C@@H]23`: the growth is 86.5%.
In the case of `Cc1[nH]ccc2cc3nc4ccccc4c3cc12`, the growth was 8.89% (active).
For `COc1cc(/C=C\C(C)=N\Nc2ccccc2)ccc1O`, the growth was 66%.
The figure for `CCCCCCCCCCCCCCCCCC1=NC(C)(CO)CO1` (stereo not given) is 76.3%; for `CC[C@H]1CN2CCc3cc(OC)c(OC)cc3C2C[C@@H]1CC1NCCc2cc(OC)c(OC)cc21` (stereo not given in full) it is -37.9% (active); for `N=C1c2nc3n(c2C(=O)c2nc4n(c21)CCCCC4)CCCCC3` it is 83.6%.
In the case of `O=C(O)C1C(c2ccccc2)c2ccccc2C(O)C1CO` (stereo not given), the growth was 78.2%.
Turning to `CC(=O)Nc1ccc(C(=O)COc2cccc(/C=C3\CCc4ccccc4C3=O)c2)cc1`, the growth is 5.8% (active).
The figure for `COc1ccc(NC(=O)c2ccc(-c3ccccc3)cc2)c(C(N)=O)c1` is 79.6%; for `COc1ccc(-c2c3c(N)nc(-c4ccncc4)nc3nc3c2c(C)nn3-c2ccccc2)cc1` it is 85.4%; for `OCCCc1n(Cc2ccc3ccccc3c2)c2ccccc2[n+]1Cc1ccc2ccccc2c1` it is 76.4%.
As for `CC(C)CC1NC(=O)C(CCCN)NC(=O)C(C(C)C)NC(=O)C2CCCN2C(=O)C(Cc2ccccc2)NC(=O)C(CC(C)C)NC(=O)C(CCCN)NC(=O)C(C(C)C)NC(=O)C2CCCN2C(=O)C(Cc2ccccc2)NC1=O` (stereo not given), the growth is -20% (active).
The figure for `CCCCCCCCN(CCO)CCCCCCCC` is 80.2%.
As for `COc1cc(/C=C2\SC(N3CCCCC3)=NC2=O)ccc1OCCCCCCOc1ccc(/C=C2\SC(N3CCCCC3)=NC2=O)cc1OC`, the growth is 33.5%.
For `O=C(CSc1nnc(-c2cc(-c3ccccc3)nc3ccccc23)o1)c1ccc(Br)cc1`, the growth is 83.1%.
For the compound `CN1CCN(c2nc3scc(-c4ccccc4)c3c(=O)[nH]2)CC1`, the growth was 81.4%.
Turning to `COc1ccc(CNC(=O)c2c(C)n([O-])c3ccc(OC)cc3[n+]2=O)cc1`, the growth is 21.9%.
Regarding `N#Cc1c(-c2ccccc2)cc(-c2ccccc2)n(CCC(=O)O)c1=O`, the growth was 63.1%.
For the compound `O=C(COc1cccc(/C=C2\Oc3ccc4ccccc4c3C2=O)c1)c1ccc([N+](=O)[O-])cc1`, the growth was -41.6% (active).
On to `O=C1c2cc3c(cc2-c2c1c1ccc(Cl)cc1c(=O)n2CCCNCCO)OCO3`, for which the growth is -81.7% (active).
On to `O=C1Nc2ccc(C(=O)O)c(O)c2C1=O`, for which the growth was 91.7%.
In the case of `CC(C)OP(=O)(OC(C)C)c1ncc(-c2ccc(C(F)(F)F)cc2)c(NC2CCCCCC2)n1`, the growth was -91.5% [33.3 µM] (active).
In the case of `COc1cc(Cl)cc(-c2nn(-c3cccc(NC(=O)c4cc(C(F)(F)F)cc(C(F)(F)F)c4)c3)cc2-c2ccncc2)c1`, the growth is 54.3%.
For `Fc1ccc(-c2nn3c(-c4cc(C(F)(F)F)cc(C(F)(F)F)c4)nnc3s2)cc1`, the growth was 29.2%.
`O=C(COc1cccc(/C=C2\Oc3ccc4ccccc4c3C2=O)c1)c1ccc(Cl)cc1`: the growth is -7.73% (active).
With `O=c1oc2c(cc1-c1ccc([N+](=O)[O-])cc1)C(O)Oc1ccccc1-2` (stereo not given), the growth was 74.5%.
Turning to `Cn1cnc([N+](=O)[O-])c1Sc1nc(N)nc2nc[nH]c12`, the growth is 16.9%.
`C1=C(Cc2ccccc2)n2cnc3ncnc(c32)S1`: the growth was 48.3%.
For `CC(=O)c1ccccc1NC(=O)C(C)(c1ccccc1)c1ccccc1`, the growth was 81.7%.
Turning to `COc1cc2c(cc1OC)C(CC1(O)CCCCC1)N(S(=O)(=O)c1ccc(C)cc1)CC2` (stereo not given), the growth was 25.8% [100 µM].
As for `C=CCNC(=O)/C(=C/c1cccc([N+](=O)[O-])c1)NC(=O)c1ccccc1`, the growth was 90%.
As for `COc1ccc(C(=O)/C=C/c2cccc(Nc3ccnc4cc(Cl)ccc34)c2)cc1`, the growth was 6.64% (active).

Source of the values: PubChem BioAssay (NCI).
